In all, about 10,000 compounds went through this assay and about 320 (3.2%) were called active. This excerpt belongs to a sample that is enriched for actives. Values without a mark were called inactive. Rule as the data show it: active = CPE inhibition mostly above about 9.1% (no sharp cut-off); inactive = mostly below about 7.2%.
Assay: Dengue virus cytopathic effect inhibitors, cell-based, CPE readout, HTS (AID 540333)
Conditions: Dengue virus CPE inhibition in host cells, at 20 µM; active compounds read high

SMILES	CPE inhibition
O=C(CNc1cc(S(=O)(=O)N2CCCC2)ccc1OCC(F)(F)F)Nc1cccc(C(F)(F)F)c1	15.3% (active)
Cc1ccc(C2=[N+]([O-])C(C)(C)N(O)C2(C)C)cc1	inactive
CCOC(=O)C1=C(C)N(CCCCCC(=O)O)C(=O)NC1c1cccc([N+](=O)[O-])c1 (stereo not drawn)	0.825%
O=C(N=Nc1c(O)n(Cc2ccccc2)c2ccccc12)c1ccc(O)cc1	16.3% (active)
C/C(=N\NC(=S)NCCc1ccccc1)c1ccc(Cl)cc1	1.61%
CCC(C)NC(=O)Cn1c(COc2ccc(Cl)cc2Cl)nc2ccccc21 (stereo not drawn)	13.4% (active)
O=C(NC(=S)N1CCN(c2ccc([N+](=O)[O-])cc2)CC1)c1ccccc1F	1.42%
CCCCOc1ccc(/C=C/C(=O)OCC(=O)NC(=O)NCC(C)C)cc1OCC	inactive
CC1CCC(=O)N(CCSc2ccccc2)CC1 (stereo not drawn)	0.29%
Cc1c(NC(=O)/C(C#N)=C/c2ccc(-c3ccccc3Cl)o2)c(=O)n(-c2ccccc2)n1C	3.41%
COc1cccc(C(Nc2ccccn2)c2c(NC(=O)c3ccco3)sc(C)c2C)c1 (stereo not drawn)	31% (active)
O=C(COC(=O)Cc1ccsc1)NC(c1ccccc1)c1ccccc1	inactive
Cc1c(Cl)cccc1NCC(=O)Nc1ccc(Cl)cc1F	4.37%
CCOC(=O)c1c(C)[nH]c(C(=O)/C(C#N)=C/c2ccc(OCC)cc2)c1C	0.085%
COc1cc(NC(=O)COC(=O)CC(C)(C)C)c(C)cc1[N+](=O)[O-]	0.185%
CCn1c(SCC(=O)Nc2ncc(C(F)(F)F)cc2Cl)nnc1-c1cccc(C)c1	0.415%
FC(F)Oc1ccccc1NC(=S)Nc1cccc(Cl)c1Cl	0.195%
O=C(COC(=O)/C=C/c1ccccc1Cl)NC(=O)Cc1ccccc1	0.12%
Cc1ccc(C(=O)c2cnc3cc4c(cc3c2S(=O)(=O)c2ccccc2)OCCO4)cc1	6.29%
COc1ccccc1N(CC(=O)N/N=C/c1c(O)ccc2ccccc12)S(C)(=O)=O	0.02%

SMILES	CPE inhibition
CC(C)Cc1nc(Nc2ccc(S(=O)(=O)N3CCCC3)cc2)c2nnn(Cc3ccccc3)c2n1	19.9% (active)
C=CCNC(=O)c1cc(Cl)ccc1[N+](=O)[O-]	inactive
O=C(COC(=O)C12CC3CC(CC(C3)C1)C2)Nc1nc2c(F)c(F)c(F)cc2s1	13.5% (active)
CCCCn1c(=N)n(CCOc2ccc(C)cc2)c2ccccc21	inactive
O=C(NCCCN1CCOCC1)c1onc(CSc2ccccc2)c1C(=O)NCCCN1CCOCC1	inactive
COc1cccc(OCCOCCOc2ccc(C)cc2[N+](=O)[O-])c1	inactive
Cc1cccc([C@@H]2[C@@H]3C(=O)N(Cc4ccccc4)C(=O)[C@@H]3[C@]3(CC(C)C)C(=O)N(c4cccc(Br)c4)C(=O)N23)c1	1.25%
Cc1ccc(NP(=O)(c2ccc(N(C)C)cc2NC(=O)c2cccs2)N2CCOCC2)cc1Cl (stereo not drawn)	28.7% (active)
Cc1ccc(-n2[nH]c3c4c(ccc3c2=O)C(=O)c2ccccc2C4=O)cc1	17% (active)
O=C(Nc1ccc(F)cc1F)c1cc2ncc(CCCl)cn2n1	0.045%
O=[N+]([O-])c1ccc(-c2nnc(-c3ccccc3)c(NCCCO)n2)cc1	inactive
Cc1ccc(-n2c(C)cc(/C=N\NC(=O)CC(=O)NC(C)C)c2C)cc1	inactive
CCCCN1CC(=O)N2[C@H](c3ccc(OC)cc3)[C@@H]3C(=O)N(CC)C(=O)[C@@H]3[C@]2(C)C1=O	inactive
Cc1ccc(-n2c(=S)[nH]c3nc4c(cc3c2=O)COC(C)(C)C4)cc1	inactive
CC1CCCN(S(=O)(=O)c2ccc(Br)s2)C1 (stereo not drawn)	0.775%
CCOc1ccc(Br)cc1CSC(=N)N	13.3% (active)
CNC(=S)N(Cc1cccs1)Cc1cc2cc(OC)c(OC)cc2[nH]c1=O	inactive
CCNC(=S)N/N=C(\C)c1cc2ccccc2o1	0.995%
CC(CCc1ccccc1)NC(=O)Cc1ccccc1 (stereo not drawn)	inactive
O=C(CSc1nnc(CNC(=O)C23CC4CC(CC(C4)C2)C3)n1-c1ccccc1)Nc1ccc(F)cc1	6.17%

SMILES	CPE inhibition
O=C(C[n+]1cccc(CNC(=O)c2ccc(OC(F)F)cc2)c1)Nc1cccc(C(F)(F)F)c1	0.165%
CCOc1ccc(/C=C/C(=O)Nc2ccccc2C(F)(F)F)cc1	inactive
CON1C(=O)C(=O)N(OC)C2CCCCCC21 (stereo not drawn)	0.76%
O=C1c2ccccc2NC(c2ccc(-c3cccc([N+](=O)[O-])c3)o2)N1O (stereo not drawn)	0.135%
Cc1cccc(Nc2nnc(SCC(=O)NC3CCCc4ccccc43)s2)c1C (stereo not drawn)	14.5% (active)
COC(=O)[C@@]12CCCCN1[C@H](c1ccc(-c3ccc(C(C)=O)cc3)c(OC)c1)[C@@H]1C(=O)N(C)C(=O)[C@@H]12	3.06%
Cc1ccc(-c2[nH]nc3c2C(C)C(C#N)=C(N)O3)cc1 (stereo not drawn)	inactive
Cc1ccc(NC(=O)CCNC(=O)c2ccccc2Cl)cc1S(=O)(=O)N(C)C	0.01%
O=C(CSCc1ccccc1)Nc1ccc(F)c(F)c1	inactive
Clc1ccc(CNCc2cccs2)c(Cl)c1	0.01%
C[C@@H](NC(=O)c1ncn(Cc2ccccc2)c1C(=O)N[C@H](C)c1ccccc1)c1ccccc1	13.8% (active)
O=C(Nc1nc(-c2ccc(Cl)cc2)cs1)NC1CCCCC1	20.3% (active)
CCN(Cc1ccccc1)c1ccc(/C=N/N=C(N)N)cc1	inactive
O=C(NCC1CCCO1)C(c1cccs1)N(Cc1ccccc1)C(=O)c1ccc(-c2ccccc2)[nH]1 (stereo not drawn)	8.12%
CS(=O)(=O)N(CC(=O)N/N=C/c1ccco1)c1ccccc1Br	0.19%
O=S(=O)(c1ccc(-c2csc(Nc3ccc(F)cc3)n2)cc1)N1CCCC1	2.46%
CCC(=O)NC(NC(=S)Nc1ccccc1Br)C(Cl)(Cl)Cl (stereo not drawn)	0.015%
O=C(COC(=O)c1ccccc1Nc1ccccc1)Nc1ccccc1	1.4%

— PubChem BioAssay AID540333 (Southern Research Specialized Biocontainment Screening …, 2011)
